Compound activity as filed in PubChem BioAssay.
An excerpt weighted towards active compounds, which were near 4.1% of everything screened.
hcDAF12 agonist: H. contortus DAF-12 nuclear receptor activators, primary screen, cell-based, luminescence, HEK293, lit1-tk-luc reporter. HEK293 hcDAF-12 lit1-tk-luc reporter; 0% DMSO, 100% Δ7-dafachronic acid. activation, % at 6.8 µM. 370,000 compounds, 1.4% hits. AID 652067, 2013;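 active = activation above the mean of all tested compounds plus 3 SD, cut at about 5.5% in these data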;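 also: 100% = response to 3 µM Δ7-dafachronic acid high control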
hgDAF12 agonist: H. glycines DAF-12 receptor agonists, primary screen, cell-based, luminescence, HEK293, GAL4 fusion, UAS-luciferase | Nuclear hormone receptor DAF-12 (Heterodera glycines), GAL4 fusion | HEK293 GAL4-hgDAF12 UAS-luciferase reporter, agonist luminescence; normalized to butyrate control | activation, % at 6.8 µM | 370,000 compounds, 1.8% hits;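 active = activation above a cutoff set at the mean of all screened compounds plus 3 SD, cut at about 10% in these data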;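 also: 0% = DMSO wells and 100% = sodium butyrate wells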
ssDAF12 agonist: S. stercoralis DAF-12 nuclear receptor activators, primary screen, cell-based, luminescence, HEK293, GRIP1 co-expression, lit1-tk-luc | activation, % at 6.8 µM | 370,000 compounds, 1% hits | Nuclear hormone receptor DAF-12 (Strongyloides stercoralis) | HEK293 ssDAF-12/GRIP1 lit1-tk-luc reporter; % of 3 µM dafachronic acid response;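 active = activation above the mean over all tested compounds plus 3 SD, cut at about 0.9% in these data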;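 also: 0% = DMSO-only wells and 100% = 3 µM delta7-dafachronic acid wells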
DAX1 inh-1: DAX1 (NR0B1) inhibitors, primary screen, cell-based, HEK293, Gal4-DAX1, luciferase luminescence. Nuclear receptor subfamily 0 group B member 1 (Homo sapiens), P51843. 340,000 compounds, 0.99% hits. AID 504766, 2011. HEK293 Gal4-DAX1 luciferase reporter. inhibition, % at 6.75 µM;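 active = inhibition above the mean over all tested compounds plus 3 SD, cut at about 4.2% in these data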;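 also: 0% = DAX1-transfected cells with DMSO and 100% = empty-vector control cells with DMSO; inhibition shows as a rise in luminescence from relieved DAX1 repression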
Target sequence (P51843 207-470 limits assumed): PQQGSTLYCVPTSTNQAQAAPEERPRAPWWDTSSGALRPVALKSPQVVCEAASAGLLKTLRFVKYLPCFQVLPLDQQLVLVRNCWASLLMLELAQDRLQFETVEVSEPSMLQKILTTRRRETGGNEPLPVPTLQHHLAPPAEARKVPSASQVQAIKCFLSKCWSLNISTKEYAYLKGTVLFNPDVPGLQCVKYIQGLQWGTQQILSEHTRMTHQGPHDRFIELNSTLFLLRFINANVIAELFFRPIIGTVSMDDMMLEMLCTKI
DAX1 inh-2: DAX1 (NR0B1) inhibitors on StAR promoter, primary screen, cell-based, luminescence, SF-1 (NR5A1), full-length DAX-1; AID 652010, 2013; HEK293T StAR-luciferase reporter, SF-1/DAX-1 repression relief; 370,000 compounds, 1.1% hits; inhibition, % at 6.8 µM;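 active = inhibition above the mean over all tested compounds plus 3 SD, cut at about 3.6% in these data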;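 also: 0% = DAX-1 cells with DMSO and 100% = cells lacking DAX-1 with DMSO; higher inhibition means more luminescence from relief of DAX-1 repression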
Starred values were filed as active, the others as inactive.

What do the screens show for `CC(C)(C)CC(=O)Nc1cccc(-c2cn3cccnc3n2)c1`?
hcDAF12 agonist: 4.7; hgDAF12 agonist: 10.5*; ssDAF12 agonist: -0.8; DAX1 inh-1: 4.0; DAX1 inh-2: 2.4

How did CCNc1sc(C(=O)c2cccs2)c(N)c1-c1nc2ccccc2s1 do in these assays?
hcDAF12 agonist: 3.4; hgDAF12 agonist: 9.3; ssDAF12 agonist: 0.3; DAX1 inh-1: 2.3; DAX1 inh-2: 0.1

What do the screens show for `CCCSc1nnc(CSc2ncccn2)n1C`?
hcDAF12 agonist: 5.9*; hgDAF12 agonist: 6.7; ssDAF12 agonist: -1.1; DAX1 inh-1: -0.1; DAX1 inh-2: 0.1

Results for CCOCCCNC(=O)Cn1cc2c(n1)-c1c(oc(C(=O)N3CCCC3)c1C)CC2 ?
hcDAF12 agonist: -1.6; hgDAF12 agonist: -3.7; ssDAF12 agonist: -0.9; DAX1 inh-1: 4.7*; DAX1 inh-2: -1.7

Results for COC(=O)Cn1c(CCC(=O)O)ccc1-c1ccccc1 ?
hcDAF12 agonist: -2.1; hgDAF12 agonist: -0.4; ssDAF12 agonist: -1.1; DAX1 inh-1: 5.2*; DAX1 inh-2: 0.6

Results for O=C(NCc1ncc(C(F)(F)F)cc1Cl)Nc1ccccc1 ?
hcDAF12 agonist: 0.4; hgDAF12 agonist: 0.1; ssDAF12 agonist: -1.2; DAX1 inh-1: -0.4; DAX1 inh-2: -0.1

Results for O=C(NC1CCCCC1)c1ccc([N+](=O)[O-])cc1 ?
hcDAF12 agonist: 1.2; hgDAF12 agonist: 5.9; ssDAF12 agonist: 0.7; DAX1 inh-1: 1.2; DAX1 inh-2: 3.7*

What do the screens show for `Cc1nc2ccc(NC(=O)c3ccc(Cl)s3)cc2s1`?
hcDAF12 agonist: -0.3; hgDAF12 agonist: 8.7; ssDAF12 agonist: -0.4; DAX1 inh-1: 4.9*; DAX1 inh-2: 4.1*

What do the screens show for `Cc1cc(C)c(NC(=O)CS(=O)CC(=O)NC2CCCc3ccccc32)c(C)c1` (stereo unspecified)?
hcDAF12 agonist: -1.2; hgDAF12 agonist: -1.5; ssDAF12 agonist: -1.0; DAX1 inh-1: 1.5; DAX1 inh-2: -0.5

How did NC(=O)C1CCCN(C(=S)NCc2ccc3c(c2)OCO3)C1 (stereo unspecified) do in these assays?
hcDAF12 agonist: -1.1; hgDAF12 agonist: 1.5; ssDAF12 agonist: -1.3; DAX1 inh-1: 0.1; DAX1 inh-2: 0.0

What do the screens show for `O=C1c2cccc3cccc(c23)C(=O)N1CCO`?
hcDAF12 agonist: -3.2; hgDAF12 agonist: 2.2; ssDAF12 agonist: -1.2; DAX1 inh-1: -0.9; DAX1 inh-2: 0.0

How did CCCN1CCS(=O)(=O)N(Cc2cn(Cc3ccc(OC)cc3)nn2)C(C(=O)OC)C1 (stereo unspecified) do in these assays?
hcDAF12 agonist: -0.3; hgDAF12 agonist: 1.4; ssDAF12 agonist: -0.6; DAX1 inh-2: 0.8

How did O=C(/C=C/Nc1ccc(F)cc1)c1ccc(Br)cc1 do in these assays?
hcDAF12 agonist: 2.8; hgDAF12 agonist: 11.3*; ssDAF12 agonist: 0.2; DAX1 inh-1: 2.4; DAX1 inh-2: 3.1

How did COc1cccc2cc(-c3nnc(-c4ccccc4)o3)c(=O)oc12 do in these assays?
hcDAF12 agonist: 0.9; hgDAF12 agonist: 11.1*; ssDAF12 agonist: -1.0; DAX1 inh-1: 4.1; DAX1 inh-2: 1.0

What do the screens show for `COc1ccc(S(=O)(=O)Nc2ccc3cn[nH]c3c2)cc1C`?
hcDAF12 agonist: 1.9; hgDAF12 agonist: -2.2; ssDAF12 agonist: 0.9*; DAX1 inh-1: -0.6; DAX1 inh-2: 0.0

What do the screens show for `CCOC(=O)Cc1csc(NS(=O)(=O)c2ccc(OC)cc2)n1`?
hcDAF12 agonist: 1.6; hgDAF12 agonist: -2.8; ssDAF12 agonist: -0.5; DAX1 inh-1: 2.2; DAX1 inh-2: 0.1

How did CCOc1ccccc1N(CC(=O)Nc1ccc(OC)cc1OC)S(=O)(=O)c1ccccc1 do in these assays?
hcDAF12 agonist: 1.2; hgDAF12 agonist: -2.4; ssDAF12 agonist: 0.6; DAX1 inh-1: -1.5; DAX1 inh-2: -0.8

How did CCN(Cc1cc(=O)[nH]c2ccccc12)C(=O)C(C)C do in these assays?
hcDAF12 agonist: 5.1; hgDAF12 agonist: 0.0; ssDAF12 agonist: 0.9*; DAX1 inh-1: 1.4; DAX1 inh-2: -0.2

What do the screens show for `O/N=C(/CCc1ccccc1)c1ccc2c(c1)OCCO2`?
hcDAF12 agonist: 1.6; hgDAF12 agonist: 11.2*; ssDAF12 agonist: -1.5; DAX1 inh-1: 1.1; DAX1 inh-2: 3.5

Results for CC1CN(C(=S)Nc2ccccc2C(F)(F)F)CC(C)O1 (stereo unspecified) ?
hcDAF12 agonist: -1.1; hgDAF12 agonist: 2.5; ssDAF12 agonist: -0.5; DAX1 inh-1: 0.0; DAX1 inh-2: 0.1

What do the screens show for `COC(=O)c1ccc(NC(=O)CSc2ccccc2)cc1`?
hcDAF12 agonist: 1.4; hgDAF12 agonist: 4.7; ssDAF12 agonist: 0.0; DAX1 inh-1: 7.4*; DAX1 inh-2: 1.8

How did Cc1[nH]c2ccccc2c1/C=N/NC(=O)c1ccc(N)cc1 do in these assays?
hcDAF12 agonist: 4.8; hgDAF12 agonist: 2.2; ssDAF12 agonist: 0.1; DAX1 inh-1: 1.0; DAX1 inh-2: 0.0

How did CC(=O)C1(C(=O)N2CCOCC2)CC(c2ccccc2C(F)(F)F)=NO1 (stereo unspecified) do in these assays?
hcDAF12 agonist: -1.6; hgDAF12 agonist: 3.4; ssDAF12 agonist: -0.8; DAX1 inh-2: -0.3

How did CN(C)/C=C/C(=O)c1ccc2noc(-c3ccc(F)cc3)c2c1 do in these assays?
hcDAF12 agonist: -0.4; hgDAF12 agonist: 5.1; ssDAF12 agonist: -0.6; DAX1 inh-1: 4.8*; DAX1 inh-2: 0.5

Results for O=c1c(-c2cccc([N+](=O)[O-])c2)[n+]([O-])c2ccccc2n1O ?
hcDAF12 agonist: 0.6; hgDAF12 agonist: 2.2; ssDAF12 agonist: -0.7; DAX1 inh-1: 6.5*; DAX1 inh-2: -0.4

What do the screens show for `CCn1c(SCC(=O)Nc2ccc(C(C)C)cc2)nnc1-c1ccc(C(C)(C)C)cc1`?
hcDAF12 agonist: 0.3; hgDAF12 agonist: -0.1; ssDAF12 agonist: -0.5; DAX1 inh-2: -1.0

Results for O=C(Nc1ccc(F)cc1)OCc1cn(Cc2ccccc2F)nn1 ?
hcDAF12 agonist: -0.8; hgDAF12 agonist: 2.6; ssDAF12 agonist: -1.3; DAX1 inh-2: -0.7

What do the screens show for `CC(=O)c1ccc(-n2c(-c3cc(-c4ccco4)[nH]n3)n[nH]c2=S)cc1`?
hcDAF12 agonist: -1.3; hgDAF12 agonist: -1.6; ssDAF12 agonist: -0.9; DAX1 inh-1: 5.6*; DAX1 inh-2: 0.2

Results for On1c(-c2ccccc2)nc2ccccc21 ?
hcDAF12 agonist: 0.5; hgDAF12 agonist: 3.4; ssDAF12 agonist: -1.2; DAX1 inh-1: 1.2; DAX1 inh-2: 1.2
